High-throughput results deposited in PubChem by Buhrlage Lab, Dana-Farber Cancer Institute and Novartis Institutes for BioMedical Research (Cambridge, Mass).
Most compounds without a hit are left out; they make up all but 9.6% or so of the library.
USP17 block: inhibitors of human USP17 deubiquitinase; 6.5% of 47,000 active; Ubiquitin carboxyl-terminal hydrolase 17-like protein 5 (Homo sapiens), A8MUK1; AID 1645855, 2021; inhibition, % at 50 µM; purified USP17, Ub-rhodamine cleavage fluorescence, 3 h
USP30 block: inhibitors of human USP30 deubiquitinase; Ubiquitin carboxyl-terminal hydrolase 30 (Homo sapiens), Q70CQ3; 5.3% of 47,000 active; inhibition, % at 25 µM; purified USP30, Ub-rhodamine cleavage fluorescence
Target sequence (Q70CQ3 whole entry, looked up): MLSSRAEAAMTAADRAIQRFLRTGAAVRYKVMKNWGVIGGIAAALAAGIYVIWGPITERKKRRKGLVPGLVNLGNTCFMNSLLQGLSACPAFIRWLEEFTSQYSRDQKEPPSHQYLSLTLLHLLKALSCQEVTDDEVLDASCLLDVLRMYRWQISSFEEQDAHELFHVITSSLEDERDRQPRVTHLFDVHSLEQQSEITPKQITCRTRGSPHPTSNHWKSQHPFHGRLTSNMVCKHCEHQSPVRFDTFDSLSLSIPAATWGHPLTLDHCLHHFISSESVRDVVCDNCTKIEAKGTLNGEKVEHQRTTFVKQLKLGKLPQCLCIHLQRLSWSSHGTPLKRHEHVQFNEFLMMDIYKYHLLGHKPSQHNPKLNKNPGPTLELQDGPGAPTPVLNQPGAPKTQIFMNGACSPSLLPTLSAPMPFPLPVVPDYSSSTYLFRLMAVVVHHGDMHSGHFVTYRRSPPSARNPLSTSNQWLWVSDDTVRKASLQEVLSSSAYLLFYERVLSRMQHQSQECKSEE
Active calls of the source: *; i = inactive; . = no result given. No stated cut-off is given here; in the data, active means inhibition above about 30%; inactive means the rest.

SMILES	USP17 block	USP30 block
O=C(NCc1ccccc1)[C@H]1C[C@@H]2CN(Cc3ccccc3)C[C@H]1O2	-3.2	14.5
CCC(=O)N1CCc2cc(C(=O)Nc3ccccc3OC)ccc21	8.2	17.4
COCCn1c(=O)[nH]c2cc(C(=O)Nc3cc(OC)c(OC)c(OC)c3)ccc2c1=O	2.9	10.2
Cn1c(N2CCCC(C(=O)Nc3ccccc3)C2)cc(=O)n(C)c1=O (stereo not drawn)	-12.1	17.1
Cc1ccc(NC(=O)c2nnc(C3CCCN3C(=O)C3CCC3)s2)cc1 (stereo not drawn)	13.5	33.2*
O=C(Nc1nc2c(ccc3ccccc32)s1)c1cccc(Br)c1	47.0*	65.2*
Cc1cc(-c2noc(-c3cccnc3)n2)c2ccccc2n1	39.7*	0.0
CCOc1ccccc1NC(=O)c1cc(-c2ccncc2)n[nH]1	-21.1	.
Cc1ccccc1NC(=O)C1CCN(S(=O)(=O)c2ccc3c(c2)OCCCO3)CC1	69.4*	74.1*
CCN(Cc1ccccc1)S(=O)(=O)c1ccc(C(=O)Nc2ccc3c(c2)OCCO3)cc1	10.0	40.0*
COc1ccc(O)c(C(=O)OCc2cc(=O)oc3ccc4ccccc4c23)c1	50.9*	-191.6
O=c1c2cnc3nc(-c4cccnc4)nn3c2ccn1CCc1ccccc1	51.0*	19.0
Cc1cnc(C2COCCN2C(=O)c2ccc3c(c2)OCO3)[nH]1 (stereo not drawn)	18.3	16.4
Cc1nc(C2CCN(S(C)(=O)=O)CC2)nc2c1CCC(=O)N2CC1CCCCC1	-20.2	-21.4
CC(=O)Nc1cc(NC(=O)CSc2nnc(-c3ccco3)c(-c3ccco3)n2)ccc1C	46.0*	-103.0
O=C(Cc1cc(-c2ccc(F)cc2)on1)Nc1ccccc1C(F)(F)F	38.6*	-54.0
N#Cc1cccc(NC(=O)N2CCCn3c(nc4ccccc43)C2)c1	15.9	26.8
Cc1cc(=O)n(CC(=O)Nc2ccccc2F)c(Nc2ccc(F)cc2)n1	44.4*	83.2*
O=C(NC[C@H]1OC[C@@H]2CN(Cc3ccco3)CC[C@@H]21)c1cscn1	-3.7	4.2
CCCC(=O)Nc1ccc(-n2cnc(C(=O)N3CCCC3)c2)nc1	6.9	14.3
COc1ccc(-c2cc(C(=O)NC3CCCc4ccccc43)[nH]n2)cc1 (stereo not drawn)	.	24.6
O=C(Cc1cc(-c2ccc(F)cc2)on1)NCc1ccc(Cl)cc1	-0.1	-4.3
O=C(CC1c2ncccc2C(=O)N1c1ccccc1)NCc1cccc(F)c1 (stereo not drawn)	13.1	21.4
Cc1ccc(OCC(=O)Nc2cccc(-c3nc4ncccc4o3)c2)c(C)c1	19.8	59.0*
COc1cc2c(=O)n(Cc3ccccc3)c(=O)n(CC(=O)N3CCCc4ccccc43)c2cc1OC	24.7	33.8*
SMILES	USP17 block	USP30 block
O=C(NCCn1ccc2ccccc21)c1cc2ccccc2oc1=O	68.4*	14.0
CCC(=O)Nc1cc(=O)[nH]c2nc(COc3ccccc3)nn12	8.4	25.9
Cc1ccc(N(CCC(=O)Nc2ccccc2N2CCOCC2)S(=O)(=O)c2ccc(C)cc2)cc1	6.5	20.1
Cc1nc(N2CCOCC2)ncc1-c1cc(=O)[nH]c(NCCc2ccccc2)n1	16.8	34.4*
CCn1nc(NS(=O)(=O)c2ccc(OC)cc2)c2cc3ccccc3nc21	-8.7	-8.9
COc1ccc(C(=O)Nc2cccc(CCc3nc4ccc(C)cc4[nH]3)c2)cc1OC	-2.5	-16.2
C[C@H]1[C@H]2CC[C@H]3[C@@H]4CC=C5CC(N(C)C)CC[C@]5(C)[C@H]4CC[C@]23CN1C (stereo partly drawn)	-3.3	8.7
COc1ccc(CC(=O)Nc2ccc(C)c(S(=O)(=O)Nc3ccccc3OC)c2)cc1	1.0	4.1
COc1ccccc1CNC(=O)c1ccccc1OCc1ccccc1Cl	23.7	32.2*
COc1cccc(NC(=O)c2oc3ccccc3c2NC(=O)COc2cccc(OC)c2)c1	-3.7	6.2
O=C(NCc1ccccc1)c1cc(S(=O)(=O)N2CCCCC2)ccc1N1CCOCC1	0.1	-0.1
COc1cccc(CNCC(O)(c2ccccc2)c2ccc(Cl)cc2)c1 (stereo not drawn)	7.6	24.0
Cc1ccc(S(=O)(=O)N2CCN(CC(=O)Nc3ccc4[nH]c(=O)[nH]c4c3)CC2)cc1	-5.2	10.7
CCc1noc(-c2ccnc(-n3ncc(C(=O)N4CCOCC4)c3C)c2)n1	-13.2	-15.4
COc1ccc(CC(=O)Nc2cccc(-c3nc4ncccc4o3)c2)cc1OC	-25.9	-0.2
O=C(c1ccc2ncsc2c1)N1CCCC(c2nc3ccccc3[nH]2)C1 (stereo not drawn)	7.1	-0.2
CCOc1ccc(NC(=O)CSc2nc3n[nH]c(C)c3c(=N)n2-c2ccc(OC)cc2)cc1	8.5	52.0*
NC(=O)C1=NC2=NS(=O)(=O)c3ccccc3N2N1Cc1ccn(-c2cccc(F)c2)n1	4.0	-3.4
O=C(CSc1nnc(-c2cccc(Cl)c2)o1)N1CCCc2ccccc21	23.4	32.3*
Cc1ccc(-c2cc(CNC(=O)COc3ccccc3F)no2)cc1	30.0	29.0
Cc1oc(-c2ccccc2F)nc1CS(=O)(=O)CC(=O)NCc1ccccc1Cl	45.5*	26.2
CC1=CC[C@]2(CO)COC(C(C)(C)CO)[C@H]1C2 (stereo partly drawn)	6.5	4.1
CCN1C(=O)c2ccccc2Sc2ccc(C(=O)NCc3ccc(C)cc3)cc21	-0.6	25.8
Cn1nnc(-c2ccc(NC(=O)C(=O)NC3CC(C)(C)NC(C)(C)C3)cc2)n1	3.5	9.0
Cc1cc(=O)n2nc(-c3cccs3)nc2n1CC(=O)Nc1cccc(C(F)(F)F)c1	5.4	-11.3
SMILES	USP17 block	USP30 block
O=C(NC1CCCC1)c1ccc(-c2ccc(S(=O)(=O)NCc3ccccc3)cc2)cc1	19.3	41.0*
CCCOc1ccc(/C(O)=C2\C(=O)C(=O)N(CCN(C)C)C2c2ccco2)cc1 (stereo not drawn)	-16.7	-18.6
Cc1ccc(N2CCCn3c2nc2c3c(=O)n(CCCc3ccccc3)c(=O)n2C)cc1	-0.5	14.4
O=C(Cn1cccc1-c1nnc(-c2ccccc2)o1)Nc1ccccc1	22.3	.
COCc1cc(C)nc2sc3c(c12)NC(c1ccc(NC(C)=O)cc1)N(Cc1ccccc1)C3=O (stereo not drawn)	53.0*	71.7*
Cc1ccc(-c2nc(SCC(=O)c3c(N)n(C4CC4)c(=O)[nH]c3=O)n[nH]2)cc1	-63.7	-116.2
C=C1C(=O)[C@]23[C@H](O)C[C@H]4[C@]5(CCC[C@]4(C)C=O)CO[C@](O)(C[C@@H]1[C@H]2O)[C@@H]53	14.6	0.0
O=C(O)c1ccccc1C(=O)Nc1ccc(SC(C(=O)Nc2ccccc2F)c2ccccc2)cc1 (stereo not drawn)	-3.2	18.9
O=C(CNS(=O)(=O)c1ccc(F)cc1)N1CCCC(c2nnc3ccccn23)C1 (stereo not drawn)	7.7	15.9
COC(=O)c1ccc(CNC(=O)c2cccc(S(=O)(=O)N3c4ccccc4CC3C)c2)cc1 (stereo not drawn)	-7.4	20.4
Cc1ccccc1-c1noc(-c2cccnc2NCC2CCCO2)n1 (stereo not drawn)	-5.8	-48.4
Cc1nc(C(C)C)ncc1C(=O)NCc1ccc2c(c1)OCO2	-16.0	-20.4
COc1ccc(-c2noc(-c3ccc(N4CCC5(CC4)OCCO5)nn3)n2)cc1	44.6*	-66.2
COc1ccc(N(CC(=O)NC2CCCCC2)C(=O)c2ccc(-c3ccccc3)[nH]2)cc1OC	78.5*	-10.6
O=S(=O)(c1ccc2c(c1)OCCCO2)N1CCN(CCc2ccccc2)CC1	-1.8	-17.1
